Rows were chosen to be rich in hits. Some 2.4% of all compounds tested hit in one or more screens of this group.
D2 antag: antagonizes the human D2 dopamine receptor | HEK293 TREx D2 cells, calcium flux, dopamine EC80 | inhibition, % at 10 µM | P14416 | actives 2% (n = 340,000); in the data active means inhibition above about 30%; inactive means below that, where a call was filed; further: 0% is about no effect
Target sequence (P14416 whole entry, looked up): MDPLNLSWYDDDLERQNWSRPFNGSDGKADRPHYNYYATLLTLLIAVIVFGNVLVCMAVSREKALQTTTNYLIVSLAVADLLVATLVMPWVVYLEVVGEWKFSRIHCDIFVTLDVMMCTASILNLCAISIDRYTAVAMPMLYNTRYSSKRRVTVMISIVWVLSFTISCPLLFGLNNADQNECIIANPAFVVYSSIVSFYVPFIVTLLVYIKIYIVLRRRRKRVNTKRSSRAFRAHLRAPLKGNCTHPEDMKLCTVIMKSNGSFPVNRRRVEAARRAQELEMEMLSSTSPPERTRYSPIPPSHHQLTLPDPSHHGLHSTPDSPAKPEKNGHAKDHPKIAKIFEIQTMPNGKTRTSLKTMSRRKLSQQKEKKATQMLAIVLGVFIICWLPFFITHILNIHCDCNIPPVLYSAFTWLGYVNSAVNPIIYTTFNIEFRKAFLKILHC
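Compounds are added to dye-loaded, induced HEK293 T-REx cells coupled to calcium release via D2; after a 3 min kinetic read an EC80 dopamine stimulus is given and fluorescence is recorded for 3 more min.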
D2 ag-1: D2 dopamine receptor (human) agonism; P14416; AID 485358; activation, % at 2 µM; actives 0.53% (n = 340,000); HEK293 T-REx D2 cells, calcium flux agonist mode;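 active means activation over 3 SD above normal in the single-dose calcium agonist read, cut at about 30% in these data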; further: 0% is about no effect
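Agonism scored from kinetic calcium signal (1 read/sec, 180 s) following compound pin transfer, after a 10 s baseline. Cells: HEK293 Trex line expressing inducible D2 receptor coupled to calcium, dye-loaded after overnight culture at 30 C.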
D2 PAM-1: positive allosteric modulators of human D2 dopamine receptor; P14416; HEK293 T-REx D2, calcium flux, EC20 dopamine potentiation; potentiation, % at 10 µM; actives 0.34% (n = 340,000);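 active means potentiation over 3 SD above the plate norm, cut at about 30% in these data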; further: 0% is about no effect
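Tetracycline-induced HEK293 T-REx cells force-coupled to calcium signalling expressed D2; compounds were pin-added after a 10 s baseline, read kinetically 180 s, then an EC20 dopamine challenge followed with a further 180 s calcium read.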
D2 ag-2: agonists of human D2 dopamine receptor (beta-arrestin) | activation, % (no concentration beside the values) | P14416 | DiscoveRx PathHunter D2 beta-arrestin, luminescence, 90 min; 100% = 57 uM dopamine signal | actives 0.084% (n = 360,000); in the data active means activation above about 40%; inconclusive means between about 15% and that limit
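DiscoveRx PathHunter D2 beta-arrestin cells (2,100/well) attached overnight, then compound-stimulated 90 min at 37 C in HBSS/10 mM HEPES/0.1% Tween-20 buffer; beta-galactosidase complementation read by luminescence after 1 h at ambient temperature. Dopamine 57 uM final (EC100) as control.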
D2 PAM-2: human D2 receptor positive allosteric modulation; P14416; DiscoveRx D2 beta-arrestin cells, luminescence, 90 min; 100% = 57 uM dopamine signal; potentiation, % (concentration not given with the values); actives 0.23% (n = 360,000); AID 624464; in the data active means potentiation above about 50%; inconclusive means mostly about 30% to 49%
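D2 cells co-treated with compound plus 50 nM dopamine (EC20) for 90 min at 37 deg C to detect potentiation. Beta-arrestin recruitment was read as enzyme-fragment luminescence after 1 h at ambient temperature. Full response was set by 57 uM dopamine.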
* = called active by the depositor; ? = inconclusive; nt = no result shown.

SMILES	D2 antag	D2 ag-1	D2 PAM-1	D2 ag-2	D2 PAM-2
Clc1ccc2c(c1)C(N1CCNCC1)Cc1ccccc1S2 (configuration not stated)	99*	1	-28	-3	-38
COc1cccc(-n2cc(CN(C)Cc3nc(Cc4ccccc4)no3)cn2)c1	5	11	7	-2	-4
Cc1nc(N2CCCC2)ncc1C(=O)N1CCN(c2ccccc2F)CC1	nt	nt	-4	nt	nt
COc1cccc(NC(=O)C2CCCN2C(=O)Nc2ccccc2)c1 (configuration not stated)	33*	-1	4	-5	-14
O=C(COC(=O)C1C2CC3OC(=O)C1C3C2)Nc1ccccc1 (configuration not stated)	69*	-2	7	2	-1
COc1ccc(S(=O)(=O)N(C)C)cc1NC(=O)CSC(C)C(=O)Nc1cc(C)on1 (configuration not stated)	72*	0	-27	-2	-15
Cc1cc(C(=O)NCCCN2CCN(c3cc(Cl)ccc3C)CC2)n(-c2ccccc2)n1	47*	-2	-28	-1	-10
COc1ccccc1C1CCN(Cc2ccc(Cl)c(Cl)c2)CC1	84*	-1	-29	-3	-16
O=C(COc1ccc(S(=O)(=O)N2CCOCC2)cc1Cl)NCc1ccccn1	25	1	34*	1	1
CCc1ccc(NC(=O)C2CCCN(c3nn4cc(-c5ccc(OC)cc5)nc4s3)C2)cc1 (configuration not stated)	nt	-1	3	nt	nt
Cc1ccc(Cl)cc1NC(=O)Nc1nnc(N2CCCC(C)C2)s1 (configuration not stated)	nt	-1	nt	nt	nt
O=C(O)CN1C(=O)NC2(CCOc3ccccc32)C1=O (configuration not stated)	-1	1	-3	-2	-10
CCn1cc(C(=O)O)c(=O)c2cc(F)c(N/N=C/c3ccccc3[N+](=O)[O-])cc21	30*	7	-21	1	-2
CCOC(=O)c1c(S(=O)(=O)NCC(=O)Nc2cccc(SC)c2)c(C)n(C)c1C	nt	1	0	nt	nt
COc1ccccc1N1CCN(/N=C/c2cccc(OC)c2O)CC1	59*	-3	-5	-9	-6
Fc1ccccc1NC(=S)N1CCN(c2ccccn2)CC1	0	11	7	-1	5
CCOc1ccc2c(c1)c(C(C)=O)c(C)n2-c1ccccc1	2	40*	-11	-4	-4
O=S(=O)(c1ccc(Br)cc1)c1nnn2c1nc(NCc1ccc3c(c1)OCO3)c1sccc12	nt	1	4	nt	nt
CCn1cc(CN2CCC(C(=O)Nc3ccc(Oc4cccnc4)cc3)CC2)c(C)n1	-6	0	-9	-6	-25
Cc1cccc(C)c1OCC(=O)OCC(=O)c1ccc2c(c1)NC(=O)CO2	30*	1	-5	-1	6
COc1ccc(S(=O)(=O)N2CCCC2CNC(=O)C(=O)NC2CCCC2)cc1 (configuration not stated)	nt	nt	nt	-1	4
c1ccc(N2CCN(c3nc4ccccc4n4nnnc34)CC2)cc1	-9	1	8	0	19
CCOC(=O)c1c(C)n(-c2ccc(C)cc2)c2ccc(OCC(O)CNCC3CCCO3)cc12 (configuration not stated)	-4	0	-8	-11	-19
COc1cccc(NC(=O)CN(C)C(=O)c2cccc(NS(=O)(=O)c3ccccc3)c2)c1	32*	0	-10	0	-2
CC(=O)c1c(N2CCCCC2)nc(=S)n(Cc2ccccc2)c1C	-29	-1	5	0	8
SMILES	D2 antag	D2 ag-1	D2 PAM-1	D2 ag-2	D2 PAM-2
O=C(CSc1cn(CCNC(=O)c2c(F)cccc2F)c2ccccc12)Nc1ccc2c(c1)OCCO2	nt	nt	14	nt	nt
O=C(c1cc([N+](=O)[O-])ccc1Cl)N1CCN(c2ccc([N+](=O)[O-])cc2)CC1	41*	0	7	8	7
CCN1CCN(CC(=O)Nc2ccc(Cl)c(S(=O)(=O)N(C)C)c2)CC1	5	-1	1	-4	-18
C=CC(COCc1ccccc1)N(C(=O)OC(C)(C)C)S(=O)(=O)c1ccccc1Br (configuration not stated)	68*	1	7	0	-4
Cc1cccc(-n2c3nc(=O)n(C)c(=O)c-3cc3c(C)nn(-c4ccccc4)c32)c1C	nt	1	0	nt	nt
CCNC(=O)c1c(NC(=O)c2nc(S(=O)(=O)CC)ncc2Cl)sc2c1CCCC2	nt	2	nt	nt	nt
